Assay outcomes: PubChem, Broad Institute
Ecoli rRNA inh: inhibits bacterial ribosomal RNA function over humanized ribosomes; E. coli WT GFP vs humanized-ribosome RFP mutants, fluorescence, 24 h; hits give low values; DMSO median 0, no signal -100; GFP signal change (wild-type ribosome), % (no concentration beside the values); 350,000 compounds, 1.6% hits; AID 720706;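 active = significant combined selectivity score with lowered wild-type GFP, culture density cut under 30%, mutant RFP and density less affected; inactive = any of these conditions unmet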
PAX8 reporter: lowers PAX8-driven luciferase in RMG-I cells; RMG-I TPO-luciferase reporter, SteadyGlo, 24 h; inhibition, % at 12.6 µM; 360,000 compounds, 1.2% hits;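 active = mean replicate inhibition at least 60% with every replicate also reaching 60%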;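 note: luciferase light reporting Pax8 driven TPO promoter activity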
LGR2 inh: Drosophila LGR2 receptor signaling inhibition; 380,000 compounds, 0.35% hits; inhibition, % at 9.99 µM; HEK293 LGR2, CRE-luciferase, bursicon-stimulated, 4 h;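 active = drop in luminescence signal, shown as inhibition above about 50% in the replicate tests, limit read from the data, passing the limit was not always enough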;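 note: agonist challenge used bursicon conditioned medium at about half maximal strength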
PGC1a acetyl inh: lowers PGC1a acetylation signal in U2OS cells; 350,000 compounds, 0.17% hits; AlphaScreen anti-acetyl-lysine; with virally co-expressed GCN5 acetyltransferase; inhibition, % at 15.6 µM;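 active = every replicate shows inhibition of at least 40%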
EWS-Fli inh: blocks EWS/Fli oncoprotein-driven transcription. inhibition, % at 12.6 µM. 350,000 compounds, 0.67% hits. AID 651661. A673 NR0B1-luciferase reporter, viability-normalised;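 active = mean inhibition of at least 50% after viability correction, with every replicate also passing that limit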;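 note: firefly luciferase signal divided by Alamar Blue viability fluorescence both relative to DMSO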
SIRT5 block: inhibitors of human sirtuin-5 desuccinylase. Purified SirT5, succinyl-peptide AMC, trypsin-coupled fluorescence. 330,000 compounds, 1.1% hits. inhibition, % at 15 µM. Q9NXA8; in the data active = inhibition above about 15%
Target sequence (Q9NXA8 whole entry, looked up): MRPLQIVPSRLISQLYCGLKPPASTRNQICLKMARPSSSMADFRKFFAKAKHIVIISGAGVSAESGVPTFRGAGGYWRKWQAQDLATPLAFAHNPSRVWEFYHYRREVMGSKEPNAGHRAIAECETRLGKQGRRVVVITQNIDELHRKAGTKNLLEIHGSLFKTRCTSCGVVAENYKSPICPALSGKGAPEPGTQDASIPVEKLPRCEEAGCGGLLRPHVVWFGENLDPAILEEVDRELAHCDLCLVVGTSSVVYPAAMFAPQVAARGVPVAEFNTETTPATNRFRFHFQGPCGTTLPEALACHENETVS
Hits are given with their value; - = inactive; . = no result given; ! = a repeat was not active. Compounds with a hit are over-represented: about 3.4% of the library has one in this group of screens.

SMILES | Ecoli rRNA inh | PAX8 reporter | LGR2 inh | PGC1a acetyl inh | EWS-Fli inh | SIRT5 block
CCCCOc1ccc(-c2cnc3ccccc3n2)cc1 | . | - | 70.3 | . | . | .
CC(=O)N(C)C[C@@H]1Oc2ccccc2C(=O)N(C)C[C@H]1C | - | . | . | . | . | .
C[C@@H]1CN([C@@H](C)CO)C(=O)c2cc(NS(=O)(=O)c3ccc(F)cc3)ccc2O[C@@H](C)CCCCO[C@@H]1CN(C)S(=O)(=O)c1ccc(Cl)cc1 | - | - | - | - | - | 24.9
CC(C)NC(=O)N(C)C[C@@H]1OCc2cnnn2CCCC(=O)N([C@@H](C)CO)C[C@H]1C | - | - | - | - | - | 26!
CC(C)NC(=O)NC(=O)COc1ccc(Br)cc1Br | - | - | 53 | . | - | -
C[C@H](O)C#Cc1cnc2c(c1)C(=O)N([C@H](C)CO)C[C@H](C)[C@H](CN(C)C(=O)Nc1ccc(F)cc1)O2 | - | . | - | - | - | -
Cc1cc(/C=C2\Sc3ccccc3N2C)cc(C)[n+]1CC1CCCO1 (stereo not given) | - | 78 | - | - | - | -
CC(C)C#Cc1cnc2c(c1)C(=O)N([C@@H](C)CO)C[C@@H](C)[C@H](CN(C)C(=O)Cc1ccccn1)O2 | - | - | - | - | - | -
CN(C)CCCN(C(=O)c1cc(Cl)sc1Cl)c1nc2cc3c(cc2s1)OCO3 | - | - | - | . | . | -
C[C@@H]1CN([C@H](C)CO)C(=O)c2cccc(NC(=O)c3ccc(-c4nccs4)cc3)c2O[C@@H]1CN(C)CC1CC1 | - | . | - | - | - | -
CC(C)C[C@H](NC(=O)[C@H](Cc1ccccc1)n1c(=O)[nH]c2ccccc2c1=O)C(=O)N1CCC(C(=O)O)CC1 | . | . | - | - | - | -
C[C@@H]1CN([C@H](C)CO)C(=O)c2cc(C#CC3CC3)cnc2O[C@@H]1CN(C)S(C)(=O)=O | - | . | - | - | - | -
COC(=O)C(Cc1ccccc1)NC(=O)C12CC3CC(CC(C3)C1)C2 (stereo not given) | -34.2 | - | - | . | - | -
C/C(=N\Nc1ccc(C(=O)O)cc1)c1ccc2c(c1)Nc1ccccc1S2 | -45 | - | - | - | - | 24
CSc1nc(C)c(CCOCc2ccc(F)cc2)c(=O)[nH]1 | -22 | - | - | - | - | -
COc1ccc(CN(C)C[C@H]2Oc3ccc(NC(=O)Cc4cn(C)c5ccccc45)cc3CC(=O)N([C@H](C)CO)C[C@@H]2C)cc1 | - | - | - | - | - | -
CCC(=O)N[C@@H]1C[C@@H]2O[C@H](CO)CC[C@@H]2O[C@@H]1CCc1ccc(-c2cccc(OC)c2)cc1 | . | . | . | - | - | -
O=C(Nc1cccc(Cl)c1)Nc1csc([N+](=O)[O-])c1 | - | 99 | - | - | - | -
COc1ccc([C@H]2CC(=O)C[C@@H](CCn3cc(-c4ccccc4)nn3)O2)cc1 | - | - | - | . | - | .
Cc1onc(-c2c(F)cccc2Cl)c1C(=O)N1CCSCC1 | -29 | - | - | - | - | -
C[C@H](CO)N1C[C@H](C)[C@@H](CN(C)Cc2ccc(C(F)(F)F)cc2)Oc2ccc(NC(=O)CCN3CCOCC3)cc2CC1=O | - | - | - | - | - | -
Cc1noc(C)c1S(=O)(=O)N(C)C[C@H]1OCCCC[C@@H](C)Oc2ccc(NS(=O)(=O)c3ccc(Cl)cc3)cc2C(=O)N([C@@H](C)CO)C[C@@H]1C | - | 88 | - | - | - | -
Cc1ccc(NC(=O)c2ccc3c(c2)OCCO3)cc1C | - | - | 76.5 | - | - | -
COC(=O)c1ccccc1NC1=C/C(=N\S(=O)(=O)c2cccs2)c2ccccc2C1=O | - | - | 91 | - | - | .
COCC(=O)N1C[C@H]2[C@@H](c3ccccc31)[C@H](CO)N2C(=O)Nc1ccccc1Cl | - | - | - | - | - | -
SMILES | Ecoli rRNA inh | PAX8 reporter | LGR2 inh | PGC1a acetyl inh | EWS-Fli inh | SIRT5 block
O=C(COc1ccc2c(c1)OCO2)Nc1nccs1 | . | - | 60.5 | . | - | -
C/C(=N\NC(=O)c1ccccc1-n1cccc1)c1ccccn1 | - | 71 | - | . | - | -
C[C@H](CO)N1C[C@H](C)[C@H](CN(C)S(=O)(=O)c2ccccc2)Oc2c(NC(=O)C3CCOCC3)cccc2C1=O | - | - | - | - | - | -
C[C@H]1CN([C@@H](C)CO)C(=O)Cc2cc(NC(=O)CCC(F)(F)F)ccc2O[C@@H]1CN(C)Cc1ccc(Oc2ccccc2)cc1 | - | - | - | - | - | .
C/C=C/c1cnc2c(c1)C(=O)N([C@@H](C)CO)C[C@H](C)[C@H](CN(C)C(=O)C1CCC1)O2 | - | . | . | - | - | .
COc1cccc(-c2ccc([C@@H]3[C@H]4CN(C(=O)c5ccncc5)CC(=O)N4[C@H]3CO)cc2)c1 | - | . | - | - | . | -
O=C1c2cccc3cccc(c23)C(=O)N1c1ccccc1Cl | -32 | - | - | . | - | -
Clc1ccc(-c2cn3nc4c(nc3n2)CCCC4)cc1 | . | . | . | - | . | .
CO[C@H]1CN(C)C(=O)c2ccc(NC(=O)C3CC3)cc2OC[C@@H](C)N(Cc2cncnc2)C[C@@H]1C | - | . | - | - | - | .
C[C@H](O)[C@@]1(O)CC[C@H]2[C@@H]3CC[C@@H]4C[C@H](O)CC[C@]4(C)[C@H]3CC[C@@]21C | - | . | - | - | - | -
CCCn1c(C)cc(C(=O)COC(=O)c2ccc[nH]c2=O)c1C | . | - | 55.7 | - | . | .
Cc1cc(N2CCN(C(c3ccnc4ccccc34)c3nnnn3-c3c(C)cccc3C)CC2)c2ccccc2n1 (stereo not given) | -26 | - | - | . | - | -
Clc1cccc(-c2nc(-c3ccccn3)no2)c1 | . | - | . | - | . | .
COc1ccc(CN2CC3(CCN(S(=O)(=O)c4ccc(C)cc4)CC3)c3c([nH]c4cc(OC)ccc34)[C@H]2CO)cc1 | - | . | - | - | - | .
CCc1cccc(CC)c1NC(=S)N1CCn2cccc2C1c1ccncc1 (stereo not given) | - | - | - | - | - | 17
Cc1ccc(C(=O)Nc2ccc3c(c2)OCCO3)c(C)c1 | - | 68 | 93 | - | 79 | -
O=C(C=Cc1ccccc1)c1c[nH]c2ccccc2c1=O | - | 86 | - | - | - | .
CCCCC(=O)NC(=S)NNC(=O)CCc1ccccc1 | - | - | - | - | - | -
COc1cccc(S(=O)(=O)N2CCCCN3[C@H](CO)[C@H](c4ccc(C#CC(C)C)cc4)[C@H]3C2)c1 | - | - | - | - | - | -
Cc1nnc(N2CCCC(C(=O)NCc3ccccc3F)C2)c2nn(-c3ccccc3)c(C)c12 (stereo not given) | - | - | - | - | - | -
C[C@H](CO)N1C[C@H](C)[C@H](CN(C)Cc2ccc(-c3ccccc3)cc2)OCc2cn(nn2)CCCC1=O | - | . | - | - | - | .
COc1ccc(CN(C)C[C@@H]2Oc3ccc(NC(=O)NC4CCCCC4)cc3CC(=O)N([C@H](C)CO)C[C@@H]2C)cc1 | - | - | - | - | . | 15
CC(C)(C)NC(=O)CSc1nc2cccnc2n1C1CCCCC1 | - | - | - | - | - | 20
O=C(C1CCC1)N1[C@@H](CO)[C@@H](c2ccccc2)C12CN(Cc1ccccc1)C2 | - | . | - | - | - | -
